# HSV replic up: increases HSV replication in cells; HSV replication augmentation in cells, fold increase; AID 1956; 0.005% of 220,000 active; maximum fold increase; in the data active means maximum fold increase above about 1.5; inconclusive means no clear call, values can overlap the other calls; tested in PC3 cells
# Efa HMGR inh: blocks class II HMG-CoA reductase of Enterococcus faecalis; inhibition, % at 10 µM; 0.41% of 190,000 active; purified E. faecalis HMGR, NADPH absorbance 340 nm kinetic;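 active means inhibition above a set limit, the median over all tested compounds plus 3 SD, cut at about 9.5% in these data; inconclusive means no clear call, values can overlap the other calls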;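 further: enzyme runs in reverse so mevalonate oxidation gives rising NADPH absorbance; 0% = complete reaction with DMSO and 100% = background rate lacking mevalonate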
# Arbovirus inh: blocks arbovirus infection | arbovirus infection cell-based antiviral screen | inhibition, % at 10 µM | 0.37% of 200,000 active | AID 1251; in the data active means inhibition above about 30%
# ROMK primary: modulates human ROMK potassium channel activity; P48048; Tet-inducible ROMK, thallium flux fluorescence; actives lie on both sides; B-score at 10 µM; 2% of 130,000 active; AID 1918;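 active means signal ratio slope over the read window, or its plate-corrected B-score, at least 3 SD from the plate mean, either direction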;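 further: B-score of the F/F0 ratio slope over 7 to 12 s after thallium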
# Target sequence (P48048 whole entry, looked up): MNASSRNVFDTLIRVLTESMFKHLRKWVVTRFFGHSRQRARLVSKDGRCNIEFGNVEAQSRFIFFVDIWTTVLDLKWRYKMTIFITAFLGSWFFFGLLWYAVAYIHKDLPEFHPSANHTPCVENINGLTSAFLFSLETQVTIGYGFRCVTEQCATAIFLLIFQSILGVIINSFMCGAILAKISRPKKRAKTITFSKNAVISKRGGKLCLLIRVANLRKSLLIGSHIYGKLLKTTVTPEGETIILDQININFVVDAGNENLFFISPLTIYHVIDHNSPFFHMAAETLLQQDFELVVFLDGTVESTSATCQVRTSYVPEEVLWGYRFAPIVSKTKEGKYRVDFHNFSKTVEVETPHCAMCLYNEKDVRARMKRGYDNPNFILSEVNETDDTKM
# m-calpain inh: inhibitors of pig calpain II. 0.37% of 220,000 active. purified calpain II, fluorogenic peptide substrate, 30 min. inhibition, % at 16 µM. AID 1236;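 active means inhibition above about 50%, limit read from the data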
# * marks the source's active call; other numbers are inactive results; i = inactive; ? = inconclusive; . = not tested or not shown; ! = not confirmed by another sample. An excerpt weighted towards active compounds, which were near 2.1% of everything screened.
SMILES,HSV replic up,Efa HMGR inh,Arbovirus inh,ROMK primary,m-calpain inh
CN(C)C(CNC(=S)Nc1ccc(F)cc1)c1cccnc1 (configuration not stated),i,-7,6,-0.27,24
Cc1ccccc1N=C1SCC(=O)N1Cc1ccccc1,i,-4,37*,.,6
O=C(Nc1cccnc1)c1cccc(S(=O)(=O)N2CCc3ccccc32)c1,i,-7,6,-1,7
Cc1cccc(CN2CCN(Cc3nc4c(s3)CCCC4)CC2CCO)n1 (configuration not stated),i,0,-1,-0.53,14
CC(Nc1ccc2c(c1)OCCO2)C(=O)N1c2ccccc2CC1C (configuration not stated),i,-5,-1,0.006,-9
CC1(C)CC(=O)c2cc(OCC(=O)O)ccc2O1,i,-3,8,0.24,i
NC(=S)N/N=C/c1c(O)ccc2ccccc12,i,.,.,0.44,-1
Cc1ccc(Cl)cc1N1CCN(C(=O)Cn2ccc3ccccc3c2=O)CC1,i,5,-1,-3.6*,-5
CSc1nc(-c2ccccc2)[nH]c(=S)c1C(C)=O,i,-11,5,4.7*,-4
COc1ccc(S(=O)(=O)NC(C)C)cc1C(=O)N1CCOCC1,i,-3,3,0.046,-16
Cc1ccc(CNC(=O)CCCc2ccccc2)cc1,i,3,-2,.,-12
COc1ccc(-n2cccc2/C=C2\C(=N)N3N=C(C(C)C)SC3=NC2=O)cc1,i,-4,30*,-1,-42
CCCCOC(=O)c1nc[nH]c1C(=O)OCCCC,i,19*,24,-0.24,-9
CSc1ncc(Cl)c(C(=O)C(C#N)c2nc3c(C)cc(C)cc3c(=O)[nH]2)n1 (configuration not stated),i,-2,41*,-0.14,-15
CCC(=O)N1CCc2cc(S(=O)(=O)N3CCc4ccccc4C3)ccc21,i,-5,5,1,54*
CC(C)(CO)CNC(=O)CCc1nnc(C2(c3ccc(Cl)cc3)CCC2)o1,i,-2,2,0.7,24
COc1ccc(/C=C/C(=O)NC(=S)Nc2ccc(C(=O)O)cc2)cc1,i,-4,9,0.68,74*
CCC1=NN2C(=N)/C(=C\c3cccn3-c3c(C)cccc3C)C(=O)N=C2S1,i,-5,31*,-1.2,-24
Nc1nc2ccccc2n1/N=C/c1ccc([N+](=O)[O-])s1,i,6,-16,0.63,12
CN1CC=C2C(C#N)=C(N)C(C#N)(C#N)[C@H](c3cccs3)[C@H]2C1,?,-8,-8,-1.6,-13
O=C(NC(=S)NCCC1=CCCCC1)c1ccccc1Br,i,-7,37*,0.35,-45
Cc1cccn2cc(-c3ccc(S(=O)(=O)N4CCCCC4)cc3)nc12,i,10*,4,-2.1,i
CCc1nnc(NS(=O)(=O)c2ccc(N/C=C\C(=O)c3ccc4ccccc4c3)cc2)s1,i,2,34*,0.39,4
Nc1nc2n(n1)C(=O)CC(c1ccccc1)N2 (configuration not stated),i,-4,4,-2.2,-21
COc1ccc(N=Cc2nc(-c3ccco3)oc2O)cc1,i,11*,-16,0.59,1
SMILES,HSV replic up,Efa HMGR inh,Arbovirus inh,ROMK primary,m-calpain inh
Cn1ncc(Cl)c1C(=O)N1CCN(c2ncccn2)CC1,i,-3,0,0.66,-7
CCOCCCNC(=O)C(NC(=O)Cc1c[nH]c2ccccc12)c1ccccc1 (configuration not stated),i,-1,2,-0.16,7
O=C(NCc1ccccc1Cl)C1CCCN(c2nc3ccsc3c(=O)s2)C1 (configuration not stated),i,-1,6,-0.004,53*
O=[N+]([O-])c1ccc(Oc2cccc(F)c2)c2ccncc12,i,0,1,0.014,51*
CCc1cc2c(Sc3nc4ccccc4s3)ncnc2s1,i,-3,-13,.,18
O=C(/C=C/c1ccco1)Nc1scc(-c2ccccc2)c1C(=O)O,i,.,.,.,0
O=C1CSC(=Nc2ccccc2)N1Cc1ccccc1,i,-4,3,-1.1,8
O=C(c1cccc(COc2ccc(Cl)cc2Cl)c1)N1CCN(c2ccccn2)CC1,i,2,-25,.,70*
CCOP(=O)(Nc1ccc2oc(=O)c3ccccc3c2c1)OCC,i,.,.,.,-25
COc1ccc(C(=O)N2c3cc4c(cc3C(C)=CC2(C)C)OCO4)cc1,i,-2,-7,.,52*
O=c1[nH]n2c(=O)c3c([nH]c2c1N=Nc1cccc(Cl)c1)CCC3,i,4,34*,0.1,-23
O=C(O)c1ccc(-c2nc(-c3ccc(Cl)cc3)cs2)cc1,i,2,41*,-0.45,-23
CCN(CC)S(=O)(=O)c1ccc(N2CCOCC2)c(NC(=O)c2ccccc2)c1,i,-8,0,0.96,16
CSc1ccc(S(=O)(=O)N(C)Cc2ccccc2)cc1,i,-2,7,-1.6,16
Cc1ccc(F)cc1NC(=O)C1CC(=O)N(CCc2ccccc2)C1 (configuration not stated),i,-6,11,-1.6,31
CN(C)N=Nc1ccc(S(N)(=O)=O)cc1,i,-4,-5,1.1,-11
Cc1ccc2c(c1)c(-c1ccccc1)nc1nnnn12,i,-9,-2,-0.2,-8
OCCC1CN(Cc2cccs2)CCN1Cc1ccccc1 (configuration not stated),i,15*,-4,-0.98,-10
COc1ccc2cnn(CCOc3cc(C)ccc3C(C)C)c(=O)c2c1OC,i,-5,5,-1.5,20
CCOC(=O)C1(C)C=C(Nc2ccc(NC(C)=O)cc2)C(=O)N1c1ccc(NC(C)=O)cc1 (configuration not stated),i,.,.,.,-1
Cc1nnc(SCC(=O)c2ccc(C(C)C)cc2)s1,i,-5,5,-0.74,31
CCOC(=O)c1c(N)sc(C(=O)OCCOC)c1C,i,13*,-2,0.56,20
O=C(NCc1cccnc1)c1ccccc1CCc1ccccc1,i,-10,6,0.31,50*
O=C(CCCN1C(=O)c2ccccc2C1=O)N1CCC(c2ccccc2)C1 (configuration not stated),i,-2,1,-0.01,51*
Cc1nnc(SCc2ccccc2C#N)n1-c1ccccc1,i,-4,9,0.79,-4
CC12COC3(C(=O)Nc4ccc(F)cc4)CC1CCC32C (configuration not stated),i,1,4,.,9
Cc1ccc2c(CC(=O)Nc3cccc(S(=O)(=O)N4CCOCC4)c3)coc2c1,i,3,21,-0.85,51*
Nc1nc2ccccc2n1/N=C/c1ccc(-c2ccccc2)o1,.,-3,39*,0.13,35
O=C(N[C@@H](Cc1ccccc1)C(=O)OCc1ccccc1)c1nc[nH]c1C(=O)N1CCN(c2ccccc2)CC1,i,.,.,.,51*
COc1ccccc1CC1S/C(=N/N=C/c2ccco2)NC1=O (configuration not stated),i,0,17,0.012,-5
